From PubChem BioAssay (Tox21) come the findings set out here.

Test [1] in a line: Caspase-3/7 induction in HepG2 cells by small molecules, qHTS assay (AID 1346978). Note: nearly all actives have a fitted effect of over 15% in size. Summed up:
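Wild-type HepG2 cells, 2,000/well, settled 5 hr at 37 C and 5% CO2, then compound-treated for 17 hr; caspase-3/7 activity read by luminescent Caspase-Glo 3/7 after 30 min at room temperature.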

A short description of test [2]: Caspase-3/7 induction in CHO-K1 cells by small molecules, qHTS cell viability counter screen (AID 1346979). Note: nearly all actives have a fitted effect of over 35% in size. Note: potency is the fitted concentration of half-maximal effect. Summed up: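 Multiplexed with Caspase-Glo 3/7 in CHO-K1 cells, this counter screen added CellTiter-Fluor after 16hr of compound exposure and recorded fluorescence 1hr later.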
(Quantitative high-throughput screening tests each substance at several concentrations.)

Test [3] is described as follows: Caspase-3/7 induction in CHO-K1 cells by small molecules, qHTS assay (AID 1346980). Note: nearly all actives have a fitted effect of over 15% in size. Summed up: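 Wild-type CHO-K1 cells exposed to compounds for 17hr at 37 C, 5% CO2. Caspase-3/7 activity then measured by Caspase-Glo 3/7 luminescence after 30min at room temperature.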
Test [4] addresses Nuclear receptor subfamily 1 group I member 2 (Homo sapiens) (UniProt O75469). Briefly: Human pregnane X receptor (PXR) small molecule agonists, qHTS assay (AID 1346982). Note: nearly all actives have a fitted effect of over 35% in size. An outline of the steps:
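PXR-Luc HepG2 cells (CYP3A4 promoter-driven luciferase) were seeded in medium with 5% charcoal-stripped FBS, left 5 hr at 37 C, then exposed to compounds in DMSO for 24 hr. Luminescence was read after ONE-Glo addition.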

Test [5] has the same target. Briefly: CYP3A4 induction through human pregnane X receptor (PXR) by small molecules, qHTS assay (AID 1346984). Note: nearly all actives have a fitted effect of over 40% in size. Note: potency is the fitted concentration of half-maximal effect. An outline of the steps: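 DPX-2 cells (HepG2 co-transfected with PXR and CYP3A4 promoter-luciferase) treated with compounds 24 h at 37C; luciferin-IPA CYP3A4 substrate 3uM final added for 3 h, then One-Glo; luminescence read. qHTS format.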
Test [6] addresses Cytochrome P450 2C19 (Homo sapiens) (UniProt P33261). Description: Cytochrome P450 Family 2 Subfamily C Member 19 (CYP2C19) small molecule antagonists: luciferase reporter qHTS assay (AID 1671197). For activity change, negative = inhibition: series mostly up to about 120 µM. Note: nearly all actives have a fitted effect of over 65% in size. Note: potency is the fitted concentration of half-maximal effect. Summed up: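 Relative luminescence units recorded 20 min after the detection reagent stopped a 1 h, 37C CYP2C19 reaction on proluciferin substrate, which was started by NADPH regeneration following 10 min room-temperature compound preincubation; ketoconazole positive control.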
(A reporter such as luciferase makes a cellular process visible.)

Test [7] concerns the target Cytochrome P450 2C9 (Homo sapiens) (UniProt P11712). Description: Cytochrome P450 Family 2 Subfamily C Member 9 (CYP2C9) small molecule antagonists: luciferase reporter qHTS assay (AID 1671198). Note: series mostly up to about 120 µM; nearly all actives have a fitted effect of over 50% in size. An outline of the steps:
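P450-Glo proluciferin substrate with CYP2C9 enzyme; 10 min RT preincubation, then NADPH regeneration 1 h at 37C; luciferin detection reagent 20 min RT, luminescence in relative luminescence units.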

For test [8], the target named is Cytochrome P450 1A2 (Homo sapiens) (UniProt P05177). Description: Cytochrome P450 Family 1 Subfamily A Member 2 (CYP1A2) small molecule antagonists: luciferase reporter qHTS assay (AID 1671199). Note: series mostly up to about 120 µM; nearly all actives have a fitted effect of over 50% in size. Summed up:
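Human CYP1A2 activity measured with a P450-Glo proluciferin substrate; compounds in DMSO preincubated 10 min at room temperature with enzyme-substrate mix, then NADPH regeneration system added for 1 h. Luciferin detection reagent, 20 min, luminescence read.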

The target of test [9] is Voltage-gated inwardly rectifying potassium channel KCNH2 (Homo sapiens) (UniProt Q12809). Briefly: Human Ether-a-go-go-Related Gene (hERG) channel small molecule antagonists: fluorescence cell-based qHTS assay (AID 1671200).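 Note: hERG-expressing U2OS cells given a thallium stimulus after FluxOR II dye loading; series mostly up to about 77 µM; nearly all actives have a fitted effect of over 50% in size.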 Summed up:
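Cell line hERG-U2OS; dye FluxOR II, 1 h RT dark; Tl+ stimulus; ex 480/em 540 nm, read each second for 2 min.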
(In general: hERG is a cardiac potassium channel; its block is linked to QT prolongation.)

For test [10], the target named is Cytochrome P450 2D6 (Homo sapiens) (UniProt P10635). Description: Cytochrome P450 Family 2 Subfamily D Member 6 (CYP2D6) small molecule antagonists: luciferase reporter qHTS assay (AID 1671196). Note: series mostly up to about 120 µM; nearly all actives have a fitted effect of over 50% in size. An outline of the steps: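 CYP2D6 enzyme–substrate mix was held with compound for 10 min at room temperature, then NADPH regeneration solution was added and the reaction ran 1 h at room temperature. Luciferin product was detected by luminescence after 20 min with detection reagent.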

Test [11] has as its target Cytochrome P450 3A4 (Homo sapiens) (UniProt P08684). Briefly: Cytochrome P450 Family 3 Subfamily A Member 4 (CYP3A4) small molecule antagonists: luciferase reporter qHTS assay (AID 1671201). An outline of the steps:
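Room-temperature assay throughout: 10 min compound–enzyme/substrate preincubation, 1 h reaction after NADPH regeneration solution, 20 min detection. Luciferin formed from proluciferin substrate is quantified by luminescence.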

Test [12] deals with Nuclear receptor subfamily 1 group I member 2 (Rattus norvegicus) (UniProt Q9R1A7). Briefly: Rat pregnane X receptor (rPXR) activation by small molecules, qHTS assay (AID 1346983). Note: nearly all actives have a fitted effect of over 20% in size. As to conditions: rPXR luciferase reporter cells, One-Glo luminescence, 24 h; max activation: active compounds read high. Summed up:
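Cell-based rPXR activation assay: rPXR cells, 2,000 per well, rested 5hr at 37 C, then exposed to compounds in DMSO for 24 hr at 37 C. Luciferase activity read by One-Glo luminescence after 30 min at room temperature.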

Test [13] deals with Nuclear receptor subfamily 1 group I member 2 (Homo sapiens) (UniProt O75469). Description: Human pregnane X receptor (PXR) activation by small molecules, qHTS assay (AID 1346985). Note: nearly all actives have a fitted effect of over 40% in size. An outline of the steps:
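DPX-2 cells (HepG2 co-transfected with a PXR response element and a CYP3A4-promoter luciferase construct) were seeded at 2,000 per well, rested 5 hr at 37C, then exposed to DMSO-dissolved compounds for 24 hr. Activation was read as luciferase luminescence.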

Test [14] in a line: Caspase-3/7 induction in HepG2 cells by small molecules, qHTS cell viability counter screen (AID 1346981). Note: series mostly up to about 92 µM; nearly all actives have a fitted effect of over 30% in size. An outline of the steps:
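Wild-type HepG2 cells (2,000/well) were allowed to settle for 5 hr at 37 C, 5% CO2, then dosed with compounds in DMSO by pin transfer. After 16 hr at 37 C, CellTiter-Fluor was added and fluorescence read 1 hr later.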

Values without a mark were called inactive. Records with an inconclusive call do not appear. Activity calls are given as the source filed them. Calls come from the whole dose curve; as a rule, active = well fitted curve in the direction sought with a large enough effect in the repeat runs; inconclusive = weak or mixed curves; inactive = no such curve, though single readings can be large; an effect the other way counts as inactive or inconclusive.
% is set by controls: 0 for no effect and ±100 for the full control effect.

Chain of Cytochrome P450 2D6 (Homo sapiens) (P10635 whole entry, looked up): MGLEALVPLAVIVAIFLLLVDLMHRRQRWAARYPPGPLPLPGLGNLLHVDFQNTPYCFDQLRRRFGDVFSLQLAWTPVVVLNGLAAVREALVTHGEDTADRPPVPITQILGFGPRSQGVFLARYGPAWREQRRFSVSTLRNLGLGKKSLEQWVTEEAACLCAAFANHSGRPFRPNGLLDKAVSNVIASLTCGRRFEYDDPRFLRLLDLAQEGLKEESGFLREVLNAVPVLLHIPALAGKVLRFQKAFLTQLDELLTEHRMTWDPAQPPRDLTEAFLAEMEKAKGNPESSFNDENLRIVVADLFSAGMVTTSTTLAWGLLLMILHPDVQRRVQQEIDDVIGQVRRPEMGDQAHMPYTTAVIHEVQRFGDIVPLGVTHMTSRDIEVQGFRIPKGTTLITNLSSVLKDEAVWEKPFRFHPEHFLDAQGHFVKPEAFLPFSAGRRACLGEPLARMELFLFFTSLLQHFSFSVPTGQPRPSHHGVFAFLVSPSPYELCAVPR
Chain of Nuclear receptor subfamily 1 group I member 2 (Homo sapiens) (O75469 whole entry, looked up): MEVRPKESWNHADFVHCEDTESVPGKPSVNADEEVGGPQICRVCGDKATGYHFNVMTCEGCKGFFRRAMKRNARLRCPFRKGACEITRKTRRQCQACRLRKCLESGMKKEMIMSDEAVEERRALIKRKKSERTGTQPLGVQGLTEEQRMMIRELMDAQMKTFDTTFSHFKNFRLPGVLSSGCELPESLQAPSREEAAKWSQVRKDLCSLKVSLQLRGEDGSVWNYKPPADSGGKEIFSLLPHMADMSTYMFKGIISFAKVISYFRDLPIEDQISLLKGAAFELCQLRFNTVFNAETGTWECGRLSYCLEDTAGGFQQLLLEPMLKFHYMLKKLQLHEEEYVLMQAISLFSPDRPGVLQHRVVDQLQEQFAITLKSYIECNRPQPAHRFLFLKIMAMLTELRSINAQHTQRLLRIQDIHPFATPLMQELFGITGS
Chain of Cytochrome P450 3A4 (Homo sapiens) (P08684 whole entry, looked up): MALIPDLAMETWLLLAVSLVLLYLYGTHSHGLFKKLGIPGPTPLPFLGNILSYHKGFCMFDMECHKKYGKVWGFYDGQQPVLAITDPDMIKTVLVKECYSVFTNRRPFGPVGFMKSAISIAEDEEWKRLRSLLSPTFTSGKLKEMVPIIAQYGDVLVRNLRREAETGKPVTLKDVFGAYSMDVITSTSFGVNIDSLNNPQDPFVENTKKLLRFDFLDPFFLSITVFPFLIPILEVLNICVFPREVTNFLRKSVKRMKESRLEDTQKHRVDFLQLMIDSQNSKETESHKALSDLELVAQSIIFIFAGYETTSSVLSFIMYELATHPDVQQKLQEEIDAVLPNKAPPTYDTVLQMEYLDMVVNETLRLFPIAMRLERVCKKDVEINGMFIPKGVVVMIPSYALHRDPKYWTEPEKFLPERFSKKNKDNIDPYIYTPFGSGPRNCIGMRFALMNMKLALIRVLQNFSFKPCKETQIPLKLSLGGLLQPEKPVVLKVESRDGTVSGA
Chain of Voltage-gated inwardly rectifying potassium channel KCNH2 (Homo sapiens) (Q12809 whole entry, looked up): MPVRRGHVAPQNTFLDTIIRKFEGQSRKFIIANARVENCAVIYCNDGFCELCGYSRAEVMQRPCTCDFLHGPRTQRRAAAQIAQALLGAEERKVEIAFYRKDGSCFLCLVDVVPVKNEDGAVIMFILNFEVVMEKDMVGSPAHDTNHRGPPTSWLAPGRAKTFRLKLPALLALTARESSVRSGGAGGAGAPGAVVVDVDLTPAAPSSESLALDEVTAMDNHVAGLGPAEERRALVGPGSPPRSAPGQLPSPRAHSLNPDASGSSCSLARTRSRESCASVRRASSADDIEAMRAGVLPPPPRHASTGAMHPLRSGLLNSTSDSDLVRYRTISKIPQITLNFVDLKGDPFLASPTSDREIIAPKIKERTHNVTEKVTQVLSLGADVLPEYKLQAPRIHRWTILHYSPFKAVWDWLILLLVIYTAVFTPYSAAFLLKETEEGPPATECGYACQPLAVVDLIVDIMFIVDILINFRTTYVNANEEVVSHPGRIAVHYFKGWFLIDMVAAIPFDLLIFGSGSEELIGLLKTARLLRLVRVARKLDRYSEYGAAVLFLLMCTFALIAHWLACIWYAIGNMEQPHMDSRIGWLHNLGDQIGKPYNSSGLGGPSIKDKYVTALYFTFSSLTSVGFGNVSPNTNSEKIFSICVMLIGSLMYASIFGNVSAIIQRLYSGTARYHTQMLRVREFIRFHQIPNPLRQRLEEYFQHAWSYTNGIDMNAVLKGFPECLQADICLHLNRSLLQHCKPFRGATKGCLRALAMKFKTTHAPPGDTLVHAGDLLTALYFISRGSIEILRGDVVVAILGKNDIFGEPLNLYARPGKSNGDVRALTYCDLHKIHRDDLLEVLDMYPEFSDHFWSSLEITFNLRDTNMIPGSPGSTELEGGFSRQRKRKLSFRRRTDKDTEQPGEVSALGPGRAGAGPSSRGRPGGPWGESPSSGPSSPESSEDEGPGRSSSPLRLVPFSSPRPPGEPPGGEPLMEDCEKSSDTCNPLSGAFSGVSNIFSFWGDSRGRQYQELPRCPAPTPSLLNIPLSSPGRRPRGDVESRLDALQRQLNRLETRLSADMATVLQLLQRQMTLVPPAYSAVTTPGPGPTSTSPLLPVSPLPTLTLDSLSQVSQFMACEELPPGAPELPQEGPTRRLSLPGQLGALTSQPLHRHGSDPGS
Chain of Cytochrome P450 2C19 (Homo sapiens) (P33261 whole entry, looked up): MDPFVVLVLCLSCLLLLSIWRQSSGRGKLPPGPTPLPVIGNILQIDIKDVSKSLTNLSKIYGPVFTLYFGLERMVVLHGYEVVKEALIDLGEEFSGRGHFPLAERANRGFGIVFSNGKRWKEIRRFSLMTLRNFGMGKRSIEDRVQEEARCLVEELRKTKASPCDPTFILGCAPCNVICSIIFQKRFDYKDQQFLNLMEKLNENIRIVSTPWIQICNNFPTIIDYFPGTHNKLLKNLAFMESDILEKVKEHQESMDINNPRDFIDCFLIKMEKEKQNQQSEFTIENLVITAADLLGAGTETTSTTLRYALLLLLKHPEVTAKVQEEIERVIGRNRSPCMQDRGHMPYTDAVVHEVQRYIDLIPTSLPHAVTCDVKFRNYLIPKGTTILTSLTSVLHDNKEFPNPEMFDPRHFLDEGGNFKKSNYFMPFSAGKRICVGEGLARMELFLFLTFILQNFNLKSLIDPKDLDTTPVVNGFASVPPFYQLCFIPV
Chain of Cytochrome P450 1A2 (Homo sapiens) (P05177 whole entry, looked up): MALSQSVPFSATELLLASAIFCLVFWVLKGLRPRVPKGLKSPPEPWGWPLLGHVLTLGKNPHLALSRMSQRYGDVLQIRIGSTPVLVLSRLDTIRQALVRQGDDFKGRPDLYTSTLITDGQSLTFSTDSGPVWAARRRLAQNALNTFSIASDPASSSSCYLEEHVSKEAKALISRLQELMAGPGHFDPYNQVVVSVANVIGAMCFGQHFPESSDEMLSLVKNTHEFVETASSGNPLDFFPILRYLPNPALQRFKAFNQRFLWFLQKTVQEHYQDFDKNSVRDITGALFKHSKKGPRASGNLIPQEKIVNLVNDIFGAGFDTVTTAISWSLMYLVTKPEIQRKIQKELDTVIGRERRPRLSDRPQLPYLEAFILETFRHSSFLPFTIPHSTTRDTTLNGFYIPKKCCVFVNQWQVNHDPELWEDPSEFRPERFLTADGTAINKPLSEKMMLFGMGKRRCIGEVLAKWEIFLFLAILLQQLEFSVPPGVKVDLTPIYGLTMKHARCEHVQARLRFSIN
Chain of Cytochrome P450 2C9 (Homo sapiens) (P11712 whole entry, looked up): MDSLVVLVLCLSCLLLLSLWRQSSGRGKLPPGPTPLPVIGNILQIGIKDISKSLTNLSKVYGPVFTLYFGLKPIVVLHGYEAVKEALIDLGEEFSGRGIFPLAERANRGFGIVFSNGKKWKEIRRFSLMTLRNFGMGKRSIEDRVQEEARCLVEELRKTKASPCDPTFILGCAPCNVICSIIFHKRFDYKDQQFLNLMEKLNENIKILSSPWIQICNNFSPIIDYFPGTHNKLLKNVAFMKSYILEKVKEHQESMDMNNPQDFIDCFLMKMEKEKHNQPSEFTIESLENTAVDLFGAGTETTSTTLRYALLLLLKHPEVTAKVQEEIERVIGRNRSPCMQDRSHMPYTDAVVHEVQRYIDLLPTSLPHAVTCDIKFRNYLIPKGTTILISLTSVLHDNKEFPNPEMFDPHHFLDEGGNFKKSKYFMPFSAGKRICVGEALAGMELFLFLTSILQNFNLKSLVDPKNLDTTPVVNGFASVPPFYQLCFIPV
Chain of Nuclear receptor subfamily 1 group I member 2 (Rattus norvegicus) (Q9R1A7 whole entry, looked up): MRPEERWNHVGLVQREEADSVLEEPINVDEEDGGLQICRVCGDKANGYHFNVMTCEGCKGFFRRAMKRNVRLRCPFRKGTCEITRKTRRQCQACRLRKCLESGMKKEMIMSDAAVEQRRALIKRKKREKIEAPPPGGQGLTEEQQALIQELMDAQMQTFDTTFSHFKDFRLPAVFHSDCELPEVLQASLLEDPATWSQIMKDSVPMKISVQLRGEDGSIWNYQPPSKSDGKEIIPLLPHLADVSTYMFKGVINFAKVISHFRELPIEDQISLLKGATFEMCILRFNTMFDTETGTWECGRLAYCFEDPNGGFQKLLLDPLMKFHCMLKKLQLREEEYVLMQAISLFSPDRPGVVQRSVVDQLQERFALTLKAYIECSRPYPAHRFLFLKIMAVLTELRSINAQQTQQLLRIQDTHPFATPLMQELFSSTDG

For `Oc1ccccc1C=NCc1ccccc1`, the Potency entry in test [1], in [2], in test [4], in [6], in [7] and in test [8] was “inactive” in each case. Besides, in test [9], the Potency result is “inactive”. Moreover, in [3], the outcome was inactive. Besides, the Potency in test [5] was 14.1 µM (active).
Turning to `O=C(O)CN(CCN(CC(=O)O)CC(=O)O)CCN(CC(=O)O)CC(=O)O`, the caspase activation in test [1] was 0.916% [at 19 µM]. The Potency in [2] was 13 µM (active). Further, the caspase-3/7 activation in test [3] is 5.14% [at 19 µM]. Besides, the activation in test [4] is 8.36% [at 19 µM]. Besides, the activity change, negative = inhibition in test [10] was -5.69% [at 23.6 µM]; in [6], 49.7% [at 23.6 µM]; in [9], 6.28% [at 15.8 µM]; in test [11], 10.1% [at 23.6 µM]. Besides, the Potency entry in test [7] and in test [8] was “inactive” each time.
Turning to `Cc1cc(NS(=O)(=O)c2ccc(N)cc2)nc(C)n1`, the Potency result in test [1], in test [2], in [5], in test [13], in test [10] and in test [6] was “inactive” each time. Also, the Potency entry in test [7], in [8], in test [9] and in test [11] was “inactive” in each case. Besides, the result in [3] was inactive. Further, in test [12], the max activation is 1.05%.
Take `CC(=O)N[C@@H](CC(C)C)C(=O)O`: the Potency result in test [1], in [2], in test [14] and in test [9] was “inactive” in each case. In test [3], the compound was called inactive.
Turning to `CC(C)Nc1nc(N)nc(Cl)n1`, the Potency result in test [1], in test [2], in [14], in [6], in test [9] and in test [11] was “inactive” throughout. The outcome in test [3] was inactive.
Consider `CCOC(=O)C1CC(=O)C(=C(O)C2CC2)C(=O)C1` (stereo not drawn), for which the Potency result in [1], in test [2], in test [4], in test [10], in [8] and in test [9] was “inactive” in each case. In addition, in test [11], the Potency result was “inactive”. For the same compound, the call in test [3] was inactive. For the same compound, in test [6], the Potency was 71 µM (active).
`FC(F)(F)C(Cl)(Cl)Cl`: the Potency entry in test [1], in [2], in test [10], in test [6], in [7] and in test [8] was “inactive” each time. Moreover, the Potency result in [9] and in test [11] was “inactive” in each case. The compound was called inactive in [3].
In the case of `CCC1(C)NC(=O)NC1=O` (stereo not drawn), the Potency entry in test [1], in [2], in test [4], in test [10], in test [6] and in [9] was “inactive” in each case. Moreover, the Potency result in [11] was “inactive”. Moreover, the call in [3] was inactive.
`CC(C)C(=O)OCC(C)(C)C(O)C(C)C` (stereo not drawn): the Potency result in test [1], in test [2], in [4], in test [10], in [6] and in test [7] was “inactive” each time. In addition, the Potency result in [9] and in test [11] was “inactive” throughout. The compound was called inactive in test [3].
As for `CCCCNCCCC`, the Potency entry in [1], in test [2], in test [4], in test [7], in [8] and in test [9] was “inactive” throughout. Further, the Potency result in [11] was “inactive”. Besides, in [3], the call was inactive.
In the case of `O=C1CCC(C2CCCCC2)CC1`, the Potency result in [1], in test [2], in test [14] and in [9] was “inactive” in each case. Besides, the compound was classed as inactive in [3].
Regarding `CC(=O)N(CC(O)CN(C(C)=O)c1c(I)c(C(=O)NCC(O)CO)c(I)c(C(=O)NCC(O)CO)c1I)c1c(I)c(C(=O)NCC(O)CO)c(I)c(C(=O)NCC(O)CO)c1I` (stereo not drawn), the Potency result in [1], in test [2], in [4], in test [5], in [13] and in test [10] was “inactive” each time. Besides, the Potency result in [6], in [7], in test [8], in test [9] and in test [11] was “inactive” in each case. Further, in test [3], the result was inactive.
